An excerpt weighted towards active compounds, which were near 2.2% of everything screened.
HDAC3 inh – inhibitors of human histone deacetylase 3. recombinant HDAC3, fluorogenic peptide/trypsin coupled, fluorescence. AID 2718. O15379. inhibition, % at 8.3 µM. hit rate 0.15% among 320,000; in the data active means inhibition above about 26%, passing the limit was not always enough
Target sequence (O15379 whole entry, looked up): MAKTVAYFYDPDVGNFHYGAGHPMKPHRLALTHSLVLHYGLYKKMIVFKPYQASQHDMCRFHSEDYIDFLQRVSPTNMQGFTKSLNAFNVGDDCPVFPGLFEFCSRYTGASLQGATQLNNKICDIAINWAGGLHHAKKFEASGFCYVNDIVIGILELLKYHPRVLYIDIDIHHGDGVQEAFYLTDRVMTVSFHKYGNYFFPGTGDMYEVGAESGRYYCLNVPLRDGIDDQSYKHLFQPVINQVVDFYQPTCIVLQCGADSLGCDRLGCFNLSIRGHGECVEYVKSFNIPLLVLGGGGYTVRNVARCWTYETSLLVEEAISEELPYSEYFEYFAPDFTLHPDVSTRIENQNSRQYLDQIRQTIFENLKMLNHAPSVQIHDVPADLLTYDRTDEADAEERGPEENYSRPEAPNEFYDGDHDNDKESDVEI
Mot1-301 SUMO – inhibitors of SUMOylation pathway: yeast Mot1-301 growth rescue | S. cerevisiae Mot1-301 growth rescue, ATP luminescence, 38.5C; percent above DMSO median, 100 means doubled | growth rescue, % at 18.8 µM | hit rate 1% among 320,000;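 active means every valid replicate shows activation above 250% relative to neutral control wells; inactive means the rest, any valid replicate at or below 250%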;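 further: OY570 slx delta 5 strain wells were the positive control but not used for scaling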
PvdQ inh – blocks Pseudomonas aeruginosa PvdQ acylase activity; hit rate 0.063% among 340,000; purified PvdQ acylase, fluorescence plate reader; inhibition, % at 10 µM; AID 488965; in the data active means inhibition above about 30%, passing the limit was not always enough;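 further: 0% = vehicle neutral wells and 100% = reference inhibitor wells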
JMJD2C inh – inhibitors of human GASC-1 (JMJD2C) demethylase; GST-JMJD2C(1-420) H3K9me3 demethylation, DELFIA europium; inhibition, % at 2.35 µM; hit rate 0.069% among 330,000;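 active means more than half of a compound's replicate wells show inhibition beyond 50%, single wells judged on their own value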;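 further: signal counts dimethyl H3K9 product captured on neutravidin plate; 0% = median of DMSO wells and 100% = 0.3 times that DMSO median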
PHOSPHO1 block – PHOSPHO1 (human) inhibition; Q8TCT1; AID 1565; inhibition, % at 13.3 µM; recombinant PHOSPHO1, absorbance phosphatase assay; hit rate 1.1% among 290,000; in the data active means inhibition above about 60%
p-CIP stab down – compounds decreasing mouse p/CIP protein stability; Q05BA5; F442A p/CIP-EGFP cells, EGFP fluorescence, 16 h; decrease of EGFP signal, % at 10 µM; hit rate 0.01% among 290,000; AID 1984;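 active means EGFP signal decrease of at least 30% at 10 µM or well 3 SD below plate mean, unless failing retest; inactive means the rest, including hits failing retest or dose response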
Yeast Mot1 SUMO – yeast SUMO pathway inhibition in dose response; shares compounds with Mot1-301 SUMO; 2,300 tested, under 10 active; S. cerevisiae Mot1-301 galactose growth, ATP luminescence, 24 h; -100 = growth of slx-deleted rescue strain; AID 493004; growth activity, percent, % at 42 µM;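 active means Signal drops as the depositor expects, and the fitted half-maximal dose is no more than ten times the top valid tested dose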;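 further: more negative values mean stronger growth rescue toward the control strain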
* marks the source's active call; other numbers are inactive results; i = inactive; · = no result given; + = active, no number.

SMILES	HDAC3 inh	Mot1-301 SUMO	PvdQ inh	JMJD2C inh	PHOSPHO1 block	p-CIP stab down	Yeast Mot1 SUMO
COc1ccc(C)cc1NC(=O)Cn1c(=O)oc2ccccc21	-1	486*	-18	1	20	-2	-1
Cc1ccc(NC(=O)CN2C(=O)COc3ccc(S(=O)(=O)N4CCOCC4)cc32)cc1F	-1	500*	-31	-5	47	0	0
N#C/C(=C\Nc1ccc2c(c1)OCCO2)c1nc2ccccc2[nH]1	18	935*	-6	4	-96	-15	-1
COc1ccc(C2C3=C(CC(C)(C)CC3=O)Nc3n[nH]c(C)c32)cc1 (stereo not drawn)	-20	365*	-14	-7	9	8	0
CC1CCC(NC(=O)c2cc3c(s2)CCCC3)CC1 (stereo not drawn)	3	250	-6	0	·	·	·
CCOc1ccc(NC(=O)c2ccc3c(=O)n4c(nc3c2)CCCCC4)cc1	-4	4	-9	7	53	-9	·
O=C(Nc1cccc(N2C(=O)C=CC2=O)c1)c1cccs1	·	-12	-9	6	·	·	·
CCNc1ccc(S(=O)(=O)N(C)C)cc1NCC(=O)Nc1ccccc1Br	0	987*	-7	8	23	3	0
Nc1cc(-c2ccc(Cl)cc2)nn1S(=O)(=O)c1ccc(Cl)cc1	1	545*	4	11	5	1	0
NC1=NC2(CCCC2)N=C(Nc2ccccc2)N1	·	722*	-9	-16	-6	7	0
COc1ccc(S(=O)(=O)N(CC(=O)Nc2ccc3c(c2)OCO3)c2ccccc2OC)cc1	9	94	-9	-16	9	-22	·
CCOCCCNC(=O)C(c1ccc(OC)cc1)N(Cc1cccs1)C(=O)c1ccccn1 (stereo not drawn)	-4	522*	-17	-1	24	2	-1
CCOC(=O)c1sc(NC(C)=O)nc1-c1ccccc1	7	-14	-12	-2	27	0	·
COc1cc(COc2ccc3c(C)c(CC(=O)O)c(=O)oc3c2C)cc(OC)c1OC	-6	628*	-12	-1	15	-13	-1
CC1(C)NC(=O)N(CC(O)COc2cccc(F)c2)C1=O (stereo not drawn)	-3	15	12	-10	-14	-12	·
Cc1ccc(S(=O)(=O)n2cccc2C)cc1	-2	688*	·	-3	·	·	0
COCc1ccc(CN2CCC(n3nccc3NC(=O)C(OC)c3ccccc3)CC2)o1 (stereo not drawn)	-6	1	8	-1	0	5	·
CC(=O)c1ccc(N=C2SCCCN2C(=O)C2CCCC2)cc1	-1	398*	-9	-9	-13	-3	0
O=C(c1ccncc1)N(Cc1ccccc1)Cc1nc2ccccc2c(=O)[nH]1	10	414*	-14	-20	-7	-16	0
O=C(c1cccc([N+](=O)[O-])c1)N1CCCC(C(=O)N2CCN(c3ccccc3)CC2)C1 (stereo not drawn)	5	-2	-19	2	·	-3	·
CC(=O)Nc1ccc(C(=O)Nc2cc(C(F)(F)F)ccc2-n2cnc3ccccc32)cc1	12	65	6	-1	19	-5	·
COCCCNC(=S)N1CCC(C(=O)c2ccc(Cl)cc2)CC1	2	7	3	9	·	14	·
CCN(c1ccccc1)S(=O)(=O)c1ccc(OC)c(NC(=O)COc2ccc(C(C)=O)cc2)c1	·	-6	-22	1	·	·	·
COc1cc(CC(=O)OCC(=O)NCC(C)C)cc(OC)c1OC	-1	10	-9	-2	44	14	·
Cc1nc2c(=O)[nH]c(=S)[nH]c2[nH]c1=O	·	·	-10	·	·	·	·
SMILES	HDAC3 inh	Mot1-301 SUMO	PvdQ inh	JMJD2C inh	PHOSPHO1 block	p-CIP stab down	Yeast Mot1 SUMO
Cc1ccc(Oc2ccccc2NC(=O)C2=COCCO2)cc1	4	416*	6	3	·	·	0
COc1c(C)cccc1C(=O)NC(=S)Nc1ccccc1N1CCCC1	8	10	-10	2	22	-10	·
Cc1cc(C)c(NS(=O)(=O)c2ccc3c(c2)NC(=O)CC(=O)N3)c(C)c1	3	-10	-1	-3	-33	-11	·
CCc1c(C)c2ccc(OCC(=O)OC(C)C)c(C)c2oc1=O	-3	379	-9	0	14	-18	1
CCCc1ccc(S(=O)(=O)NCCc2ccncc2)cc1	4	541*	-3	-25	-3	2	0
O=c1nc2n(c3ccccc13)Cc1ccccc1-2	·	·	·	·	6	1	·
NNC(=O)c1[nH]c2ccccc2c1-c1ccccc1	6	653*	-10	-5	25	-2	-1
CC1=CS(=O)(=O)CC1Sc1ncn[nH]1 (stereo not drawn)	5	557*	-3	4	2	10	-1
O=C(CSc1nc(-c2ccccc2)cs1)NC(=O)NCc1ccco1	5	-23	-6	12	15	-17	·
Cc1ccccc1C(=O)Nc1c(C(=O)N2CCN(C)CC2)cnn1-c1ccccc1	-6	-15	1	5	10	-2	·
c1ccc(CCCc2nc(-c3cccnc3)no2)cc1	-2	628*	-11	2	29	2	0
COc1ccc(OC)c(S(=O)(=O)N(C)CC(=O)Nc2ccccc2OC)c1	-13	-3	-1	-4	1	-8	·
OCCc1c[nH]c2cc(F)ccc12	-2	566*	-10	2	4	-8	0
O=S(=O)(c1ccc(C2CCCCC2)cc1)N1CCCC1	5	621*	-6	4	11	-24	0
CC(C)Cn1nc(C(=O)Nc2cccc(C(=O)NC3CC3)c2)c2ccccc2c1=O	5	71	0	-9	·	·	·
CN(C)S(=O)(=O)c1cccc(NC(=O)CSc2nnnn2-c2ccccc2)c1	-3	2	-16	5	0	-14	·
O=C(CCn1cnnn1)Nc1ccc(Cl)cc1Cl	-4	721*	-9	-3	30	-20	1
CC1(C)Cc2c(cnn2-c2ccc(F)cc2)C(NC(=O)CCCN2CCCCC2=O)C1 (stereo not drawn)	2	523*	-9	42	14	-5	0
CCN(CC(=O)Nc1ccc(C(=O)OC)cc1)C1CCCCC1	-1	-3	-11	-6	42	-1	·
CCCCNC1=CC(=O)C(NCCCC)=CC1=O	·	·	-10	·	·	·	·
Cc1c(CC(=O)O)c(=O)oc2c(C)c(OCc3ccccc3)ccc12	-11	-8	-12	-1	35	-1	·
COc1ccccc1CNc1nc(SC)ncc1CO	-5	474*	-23	1	-7	2	0

Screening data from PubChem.
